Drawing on PubChem BioAssay (NCI), this text covers growth for 9 molecules.

Compounds without any hit were thinned out: in the full panel of roughly 83,000, 20% have a hit.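 Negative percent growth values reflect cell death: -40 means 40% of the cells present at the start died, and -100 means all died.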 Values without a mark were called inactive. Activity calls are given as the source filed them. Rule for the calls: active = growth percent below 10; inactive = the rest.

What all share (assay): NCI-60 one-dose screen, 48 h (100 = growth as untreated, 0 = no growth, -100 = all killed)
One assay deals with SK-MEL-2 melanoma. To be noted: 10 µM unless noted.
The subject of the next assay is SN12C renal. To be noted: 10 µM unless noted.
The subject of a further assay is UO-31 renal. To be noted: 10 µM unless noted.
For a further assay, the system named is TK-10 renal. To be noted: 10 µM unless noted.
For a further assay, the system named is ACHN renal. The settings on record: 10 µM unless noted.
In the next assay the test system is CAKI-1 renal. The settings on record: 10 µM unless noted.
In the next assay the test system is A498 renal. The settings on record: 10 µM unless noted.
The next assay relates to CCRF-CEM leukemia. To be noted: 10 µM unless noted.
Another assay concerns MOLT-4 leukemia. To be noted: 10 µM unless noted.
For another assay, the system named is SR leukemia. To be noted: 10 µM unless noted.
The test system of the next assay is RPMI-8226 leukemia. The settings on record: 10 µM unless noted.
The test system of another assay is OVCAR-8 ovarian. To be noted: 10 µM unless noted.
A further assay concerns OVCAR-5 ovarian. To be noted: 10 µM unless noted.
The next assay concerns OVCAR-4 ovarian. To be noted: 10 µM unless noted.
In a further assay the test system is SK-OV-3 ovarian. To be noted: 10 µM unless noted.
The test system of another assay is IGROV1 ovarian. The settings on record: 10 µM unless noted.
The subject of the next assay is OVCAR-3 ovarian. The settings on record: 10 µM unless noted.
For another assay, the system named is HS 578T breast. To be noted: 10 µM.
Another assay deals with NCI/ADR-RES ovarian. To be noted: 10 µM unless noted.
The next assay deals with EKVX NSCLC. The settings on record: 10 µM unless noted.

Regarding `O=[N+]([O-])c1cccc([I+]c2ccccc2)c1`, the growth in the assay with SK-MEL-2 melanoma is 76.1%; with SN12C renal it was 52.4%; in the assay with UO-31 renal it was 43.6%; in the assay on TK-10 renal, 67.5%; in the assay with ACHN renal, 63.3%; in the assay on CAKI-1 renal, 46%. Also, the growth is 40.5% in the assay with A498 renal; 15.8% in the assay with CCRF-CEM leukemia; 12.6% in the assay with MOLT-4 leukemia; 16.6% in the assay with SR leukemia; 27.9% with RPMI-8226 leukemia; 35% in the assay on OVCAR-8 ovarian. The growth in the assay with OVCAR-5 ovarian was 96.1%; with OVCAR-4 ovarian it was 58.4%; with SK-OV-3 ovarian, 54.9%; in the assay on IGROV1 ovarian it was 31.5%; in the assay on OVCAR-3 ovarian it was 58.7%; in the assay on HS 578T breast, 49.6%. Further, in the assay with NCI/ADR-RES ovarian, the growth is 77.5%.
With `C=C(C)C1CCC2(C(=O)O)CCC3(C)C(CCC4C5(C)CCC(O)C(C)(C)C5CCC43C)C12` (configuration not stated), the growth in the assay with SK-MEL-2 melanoma is 25.4%; in the assay on EKVX NSCLC, 48.1%; in the assay with SN12C renal, 26.8%; in the assay with UO-31 renal, 21.5%; in the assay on TK-10 renal, 12.8%; in the assay on ACHN renal, 24.2%. Also, the growth was 3.16% (active) in the assay with CCRF-CEM leukemia; 11.3% in the assay with MOLT-4 leukemia; 9.38% (active) in the assay on SR leukemia; 7.96% (active) with RPMI-8226 leukemia; -87.3% (active) in the assay on OVCAR-5 ovarian; -40.7% (active) in the assay on OVCAR-4 ovarian. For the same molecule, the growth with SK-OV-3 ovarian was 28%; in the assay on IGROV1 ovarian, 7.47% (active); with OVCAR-3 ovarian, -56.1% (active); with NCI/ADR-RES ovarian, -54% (active).
Turning to `O=C(NCC(c1ccsc1)N1CCCCCC1)c1ccc(C(F)(F)F)cc1` (configuration not stated), the growth is 94.3% in the assay on SK-MEL-2 melanoma; 96.8% with SN12C renal; 88.1% in the assay with UO-31 renal; 94.5% with TK-10 renal; 103% in the assay on ACHN renal; 85% in the assay on CAKI-1 renal. Moreover, the growth in the assay with A498 renal was 89.4%; in the assay on CCRF-CEM leukemia, 96.2%; in the assay with MOLT-4 leukemia, 78.2%; with SR leukemia, 85.8%; in the assay with RPMI-8226 leukemia, 88.8%; with OVCAR-8 ovarian it was 102%. In addition, the growth in the assay with OVCAR-5 ovarian was 106%; with OVCAR-4 ovarian, 94.6%; in the assay on SK-OV-3 ovarian, 109%; in the assay with IGROV1 ovarian, 96.8%; in the assay on OVCAR-3 ovarian, 103%; in the assay with HS 578T breast it was 102%.
As to `COC1CC(N)C2OC(c3ccccc3)OCC2O1` (configuration not stated), the growth in the assay on SK-MEL-2 melanoma was 114%; in the assay with SN12C renal, 99.3%; with UO-31 renal it was 97.6%; in the assay on TK-10 renal, 101%; with ACHN renal, 99.3%; with CAKI-1 renal, 96.8%. Moreover, the growth in the assay on A498 renal is 111%; with CCRF-CEM leukemia, 93.3%; in the assay on MOLT-4 leukemia, 100%; in the assay with SR leukemia it was 98%; in the assay on RPMI-8226 leukemia it was 92.8%; in the assay with OVCAR-8 ovarian, 98.4%. The growth in the assay on OVCAR-5 ovarian is 94.4%; in the assay on OVCAR-4 ovarian it was 97.5%; in the assay with SK-OV-3 ovarian, 115%; with IGROV1 ovarian, 110%; with OVCAR-3 ovarian it was 111%; in the assay on HS 578T breast it was 96.6%.
Take `COc1cc2cc(C(=O)Nc3ccccc3)c(N)nc2cc1OC`: the growth in the assay on SK-MEL-2 melanoma was -62% (active); in the assay with SN12C renal, 49.1%; in the assay on UO-31 renal, 5.81% (active); in the assay with TK-10 renal it was -48% (active); with ACHN renal, -0.0696% (active); in the assay on CAKI-1 renal, -13.8% (active). The growth with A498 renal was 52.4%; with CCRF-CEM leukemia, -21.7% (active); in the assay on MOLT-4 leukemia it was -44.6% (active); in the assay on SR leukemia, -35.8% (active); with RPMI-8226 leukemia, -21.2% (active); in the assay on OVCAR-8 ovarian it was -44.8% (active). The growth is 73% in the assay on OVCAR-5 ovarian; 22.3% in the assay on OVCAR-4 ovarian; 23% in the assay with SK-OV-3 ovarian; -11.7% (active) with IGROV1 ovarian; 27.8% with OVCAR-3 ovarian; 36.2% with HS 578T breast. Further, in the assay with NCI/ADR-RES ovarian, the growth is -29.1% (active).
Consider `CCc1ccc(Nc2cc(C)c3ccc(O)cc3n2)cc1`, for which the growth in the assay with SK-MEL-2 melanoma was 85%; in the assay on SN12C renal, 77%; in the assay with UO-31 renal, 44.1%; in the assay on TK-10 renal it was 74.1%; with ACHN renal it was 73.8%; in the assay on CAKI-1 renal, 53%. Moreover, the growth in the assay on A498 renal is 93.7%; in the assay with CCRF-CEM leukemia, 68.9%; in the assay on MOLT-4 leukemia, 62.9%; with SR leukemia, 43.9%; in the assay on RPMI-8226 leukemia, 29.9%; in the assay on OVCAR-8 ovarian, 80%. The growth with OVCAR-5 ovarian is 83.7%; in the assay with OVCAR-4 ovarian, 75.7%; in the assay with SK-OV-3 ovarian, 90.1%; in the assay with IGROV1 ovarian, 53.8%; in the assay on OVCAR-3 ovarian, 81%; in the assay on HS 578T breast it was 87.6%.
Consider `Cc1ccc(Nc2nc(NCCO)c3ccccc3n2)cc1C`, for which the growth in the assay on SK-MEL-2 melanoma is 39.5%; in the assay on SN12C renal, 21.5%; with UO-31 renal it was 24.6%; with TK-10 renal, 38.5%; in the assay with ACHN renal it was 33.1%; in the assay with CAKI-1 renal, 2.38% (active). Further, the growth in the assay on A498 renal was -11.9% (active); in the assay on CCRF-CEM leukemia it was 8.3% (active); in the assay on MOLT-4 leukemia it was 24.1%; in the assay with SR leukemia it was 19%; in the assay on RPMI-8226 leukemia, 19.7%; in the assay on OVCAR-8 ovarian it was 9.74% (active). The growth is 25.6% in the assay with OVCAR-5 ovarian; 50.6% in the assay with OVCAR-4 ovarian; -0.684% (active) with SK-OV-3 ovarian; 20.2% in the assay with IGROV1 ovarian; -9.61% (active) in the assay on OVCAR-3 ovarian.
As for `CNCCCNc1ccnc2cc(Cl)ccc12`, the growth was -64.5% (active) with SK-MEL-2 melanoma; 2.75% (active) with SN12C renal; -34.4% (active) with UO-31 renal; -11.4% (active) with TK-10 renal; -31.6% (active) with ACHN renal; -29.7% (active) in the assay on CAKI-1 renal. The growth in the assay on A498 renal was -78.2% (active); in the assay on CCRF-CEM leukemia, -17.1% (active); in the assay with MOLT-4 leukemia, 2.58% (active); with SR leukemia, 3.67% (active); in the assay on RPMI-8226 leukemia, -12.3% (active); in the assay with OVCAR-8 ovarian it was 1.62% (active). The growth in the assay with OVCAR-5 ovarian was 13.1%; in the assay on OVCAR-4 ovarian, -21.3% (active); with SK-OV-3 ovarian, 5.19% (active); in the assay with IGROV1 ovarian it was -21.7% (active); with OVCAR-3 ovarian, -31.2% (active); in the assay on HS 578T breast, -3.8% (active).
For `O=C(/C=C/c1ccccc1)C(Br)C(Br)c1ccccc1` (configuration not stated), the growth with SK-MEL-2 melanoma was 40.9%; with SN12C renal, 41.4%; with UO-31 renal it was -88.1% (active); in the assay on TK-10 renal it was -31.1% (active); in the assay on ACHN renal, -65.9% (active); in the assay on CAKI-1 renal it was -44.4% (active). Further, the growth is 85.1% in the assay on A498 renal; -41.4% (active) in the assay with CCRF-CEM leukemia; -25% (active) with MOLT-4 leukemia; -28% (active) in the assay on SR leukemia; -42.2% (active) with RPMI-8226 leukemia; -20.7% (active) in the assay with OVCAR-8 ovarian. For the same molecule, the growth with OVCAR-5 ovarian was 38.3%; in the assay with OVCAR-4 ovarian, 13%; with SK-OV-3 ovarian it was 86.1%; with IGROV1 ovarian, -45.5% (active); in the assay with OVCAR-3 ovarian, -31.1% (active); in the assay on HS 578T breast it was 100%. Moreover, in the assay on NCI/ADR-RES ovarian, the growth is 39.7%.
